# Sampled rows, rich in hits. Any-hit rate of the full collection: about 6%.
# 15-hLO inh = blocks human 15-lipoxygenase activity; P16050; purified 15hLO-1, xylenol orange hydroperoxide absorbance; Potency, µM (doses to about 57.1 µM), for inactives: at the highest dose activity change, negative = inhibition, most hits filed as inhibitors; 1.4% of 74,000 active; also: nearly all actives have a fitted effect of over 55% in size
#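 Inhibition is scored from a chromogenic endpoint. After 15 min enzyme-compound contact, arachidonic acid (50 uM final) reacts 6 min with 40 nM 15hLO-1 at room temperature, then Fe-XO reagent is added for 30 min and absorbance ratio recorded.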
# Pol III holo inh = blocks replication by bacterial DNA polymerase III holoenzyme. Potency, µM (top dose mostly 57.1 µM), for the others: at the top dose activity change, negative = inhibition. reconstituted DNA polymerase III holoenzyme replication, biochemical. 0.25% of 71,000 active
#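 Reconstituted *E. coli* holoenzyme (0.35 nM Pol III, 1 nM beta, 154 nM SSB, 2 nM primase) was preincubated with compound for 15 min at RT. Synthesis on 1.4 nM ssM13Gori ran 35 min, then was stopped with PicoGreen/EDTA and read as dsDNA fluorescence.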
# ERK AVP inh = blocks ERK signaling stimulated by vasopressin. HEK293-V1b, vasopressin-stimulated pERK AlphaScreen. Potency, µM (top dose mostly 57.5 µM), without a hit: at the highest dose activity, negative = inhibition, most hits filed as inhibitors. 0.99% of 72,000 active; also: nearly all actives have a fitted effect of over 55% in size
#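 qHTS, compounds titrated on V1b-expressing HEK293 cells. Preincubation 30 min at 37C, vasopressin 25 nM for 5 min, lysis 10 min, bead incubation 5 hr at room temperature.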
# FLuc inh = firefly luciferase inhibition. purified firefly luciferase, luminescence, 8 min. P08659. AID 411. 2.2% of 72,000 active. Potency, µM (titrated, usually from 57.1 µM), without a hit: top-dose activity change, negative = inhibition, usual class: inhibitors; also: nearly all actives have a fitted effect of over 40% in size
#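 Luminescence read-out after 8 min at room temperature; enzyme reaction used luciferin plus 10 uM ATP (linear range) in imidazole buffer pH 7.2 with KCl, MgCl2, Tween 20 and BSA. Each sample was run as a titration.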
# PK Bst = alters activity of Bacillus stearothermophilus pyruvate kinase; 1.2% of 51,000 active; Potency, µM; purified pyruvate kinase, luminescence ATP production; ribose 5-phosphate activator present at AC10; in the data active = potency below about 11 µM; inconclusive = mostly about 12 µM to 25 µM;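 the screen sought inhibitors and activators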;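 also: scaled between full activation by ribose 5 phosphate and full inhibition by luteolin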
# Tau fil binding = tau filament binding | recombinant tau filaments, thioflavin S fluorescence, 15 h; filaments grown with octadecylsulfate alongside compound | Potency, µM (titrated, usually from 57.1 µM), without a hit: top-dose activity change, negative = inhibition | AID 596 | 2% of 71,000 active | P10636;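 also: actives lower thioflavin S fluorescence by blocking filaments or displacing dye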
# Target sequence (P10636 whole entry, looked up): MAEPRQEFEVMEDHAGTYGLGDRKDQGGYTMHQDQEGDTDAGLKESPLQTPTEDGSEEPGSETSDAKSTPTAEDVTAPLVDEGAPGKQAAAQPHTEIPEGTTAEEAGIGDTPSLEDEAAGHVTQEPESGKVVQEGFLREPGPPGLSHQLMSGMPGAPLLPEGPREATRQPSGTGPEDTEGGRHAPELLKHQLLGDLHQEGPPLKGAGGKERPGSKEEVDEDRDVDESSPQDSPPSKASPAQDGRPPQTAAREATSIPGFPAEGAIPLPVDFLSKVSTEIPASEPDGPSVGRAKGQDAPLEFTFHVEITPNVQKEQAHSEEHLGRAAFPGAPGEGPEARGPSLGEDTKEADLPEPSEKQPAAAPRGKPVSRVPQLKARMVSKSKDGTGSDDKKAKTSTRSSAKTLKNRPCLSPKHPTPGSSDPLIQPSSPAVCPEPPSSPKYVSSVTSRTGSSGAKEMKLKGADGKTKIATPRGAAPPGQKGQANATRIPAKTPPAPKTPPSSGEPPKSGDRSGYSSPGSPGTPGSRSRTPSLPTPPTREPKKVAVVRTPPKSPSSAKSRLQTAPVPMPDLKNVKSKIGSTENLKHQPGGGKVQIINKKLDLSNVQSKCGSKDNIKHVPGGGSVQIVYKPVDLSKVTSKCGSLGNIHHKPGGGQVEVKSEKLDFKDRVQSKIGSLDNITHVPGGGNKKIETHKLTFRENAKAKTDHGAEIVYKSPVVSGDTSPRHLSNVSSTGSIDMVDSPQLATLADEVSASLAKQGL
#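 Read-out: ThS fluorescence, 450 nm excitation/510 nm emission; lower signal marks blocked filament formation or displaced dye. Tau at 1 uM with 30 uM ODS, 10 uM ThS, 5 mM DTT, 100 mM NaCl, 10 mM HEPES pH 7.4; 15 h, 37 C.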
# * marks the source's active call; other numbers are inactive results; i = inactive; ? = inconclusive; / = not tested or not shown; [ ] = remark or other dose. Unless noted, calls follow the shape of the dose curve; as a rule, active = well fitted curve in the direction sought with a large enough effect; inconclusive = small, poorly fitted or top-dose-only effect, or another doubt; inactive = no such curve, though single readings can be large; an effect the other way counts as inactive or inconclusive. Unless noted, % is scaled to controls: 0 for no effect and ±100 for the full control effect; potency is read from the fitted curve at half-maximal effect.
SMILES,15-hLO inh,Pol III holo inh,ERK AVP inh,FLuc inh,PK Bst,Tau fil binding
COCCN1CCn2c(nc3cc(NC(=O)c4ccc(OC)cc4)ccc32)C1,?,-1.2%,?,-26.7%,/,25.1µM*
c1ccc2[nH]c(SCc3ccc(-c4nnco4)cc3)nc2c1,-3.0%,-6.5%,?,?,/,-3.4%
Cc1cc2nc3[nH]c4c(Cl)cc(Cl)cc4c3nc2cc1C,-6.6%[11.4 µM],-13.4%[11.4 µM],-17.9%[11.5 µM],0.6%[11.4 µM],/,-5.6%[11.4 µM]
COc1ccc(C2=Nn3c(nnc3-c3ccccc3OC)SC2)cc1OC,10.1%,-9.2%,5.01µM*,1.9%,>57,-7.0%
CCCCc1ccc(C2C(C#N)=C(N)SC(N)=C2C#N)s1,0.794µM*,-3.7%[11.4 µM],-14.1%,0.7%,/,0.316µM*
CC(=O)/C=C(\C)Nc1ccc(-c2cnc(-c3ccccc3)o2)cc1,-8.1%[11.4 µM],0.3%[11.4 µM],?,10µM*,/,152.4%[11.4 µM]
COc1ccc(-n2c(=O)c(-c3cccs3)nc3cnc(N4CCN(C)CC4)nc32)cc1,-14.1%,-1.9%,30.0%,1.1%[11.4 µM],/,i
CCOc1ccc2nc(N3CCC(C(=O)N4CCN(C5CCCCC5)CC4)CC3)sc2c1,7.4%,-0.8%,7.5%,15.8µM*,/,9.7%
O=C(O)c1ccncc1.O=C(O)c1ccncc1.[Cl][Pt]([Cl])([Cl])[Cl],/,1.4%[11.4 µM],-5.6%[11.5 µM],-4.3%[11.4 µM],/,3.0%[11.4 µM]
CCOc1ccccc1O[C@@H](c1ccccc1)[C@@H]1CNCCO1,-4.9%[25.6 µM],0.8%,35.2%,-0.2%,/,31.6µM*
CCCSc1nnc2nc3c(nn12)c1ccccc1n3C,5.2%,-9.3%,/,-1.4%,/,15.8µM*
O=C1O/C(=C\Br)CC[C@@H]1c1cccc2ccccc12,?,-0.2%,?,1.1%,/,2.7%
O=C(Nc1ccc(OC(=O)c2ccco2)cc1)c1ccco1,-3.8%,6.3%,-18.8%,12.6µM*,i,-4.5%
COc1cc2c(cc1OC)C(c1ccc(N)cc1)=NNC(=O)C2,-24.2%[25.6 µM],-1.8%,?,1.1%,/,-6.8%
CCOC(=O)c1cnc(-n2nc(C)cc2C)nc1Nc1ccc(N(C)C)cc1,20.3%,-6.7%,?,-5.0%,>57,12.6µM*
Cc1c(C(=O)N2CCOCC2)sc2nc(-c3ccccc3)cn12,-1.3%,-1.4%,26.4%,-23.7%,/,3.4%
O=C(O)[C@@H](O)[C@@H](O)[C@@H](O)[C@@H](O)c1nc2ccccc2s1,-8.8%[11.4 µM],-6.7%[11.4 µM],9.1%[11.5 µM],-6.7%[11.4 µM],/,-3.1%[11.4 µM]
O=C(Cc1coc2cc3c(cc12)CCC3)OCc1cc(=O)n2c(n1)sc1ccccc12,20µM*,-20.4%,-16.0%,-0.7%,>57,70.8%
CC(C)c1ccc2oc(-c3ccc(NC(=O)c4ncn[nH]4)cc3)nc2c1,?,-2.8%,10.0%,10µM*,i,347.4%
CCCCCCC1=Cc2cc(OC)c(OC)cc2C(C2(C(=O)OCC)CCCC2=O)O1 (configuration not stated),5.0%[11.4 µM],/,23.2%[11.5 µM],/,/,/
COc1ccc(C(=O)Oc2ccc(C(C)=O)cc2)c(OC)c1,-2.2%,-1.6%,7.4%,15.8µM*,/,1.8%
Cc1nc2ccc(NC(=O)Cc3cccs3)cc2s1,-14.7%,0.4%,-17.1%,25.1µM*,/,-14.2%
O=C(Nc1ccc2nc(-c3cccs3)[nH]c2c1)c1ccco1,-4.1%,-7.7%,-22.9%,10µM*,9.46*,-5.7%
N#Cc1cc2c(nc1SCc1nc3ccccc3[nH]1)CCC2,15.8µM*,-7.0%,?,3.98µM*,5.97*,31.6µM*
CN(C)c1oc(COc2ccc(F)cc2)nc1C#N,-4.2%,2.4%,-14.6%,-0.5%,>57,5.3%
SMILES,15-hLO inh,Pol III holo inh,ERK AVP inh,FLuc inh,PK Bst,Tau fil binding
N[C@H](C(=O)O)[C@H](O)C(=O)O,-13.3%[25.6 µM],-1.2%,4.5%,3.0%,/,11.6%
O=C(Nc1ccc2c(c1)OCO2)c1c(F)c(F)c(F)c(F)c1F,5.2%,-5.9%,0.8%,0.9%,>57,-11.3%
COc1ccc2c(c1OC)C(=O)N(c1cccc(C(F)(F)F)c1)C2,-7.9%,8.0%,-10.9%,12.6µM*,i,22.6%
O=C(O)[C@H]1CN[C@H](C(=O)O)C1,?,-6.0%,13.9%,-0.2%,/,39.8µM*
CCc1ccccc1NC(=O)Cn1nnc(-c2cccs2)n1,4.8%,-1.8%,8.8%,1.7%,>57,30.2%
CC(=O)OC[C@H]1O[C@@H](O/N=C(\C)CCN2CCCCc3nc(C)c(C)cc32)[C@H](OC(C)=O)[C@@H](OC(C)=O)[C@H]1OC(C)=O,0.7%[11.4 µM],/,12.9%[11.5 µM],-0.4%[11.4 µM],/,/
O=C(C(Cc1ccccc1)n1cccc1)N1CCCCC1 (configuration not stated),11.8%,-2.1%,-24.0%,1.1%,/,-8.1%
CCN(CCCNC(=O)CCCN1C(=O)COc2ccc(C)cc21)c1cccc(C)c1,?,-1.5%,-23.6%,1.7%,>57,15.8µM*
CO[C@H]1/C=C/O[C@@]2(C)Oc3c(C)c(O)c4c(O)c(c5c(c4c3C2=O)NC2(CCN(CC(C)C)CC2)N=5)=NC(=O)/C(C)=C\C=C\[C@H](C)[C@H](O)[C@@H](C)[C@@H](O)[C@@H](C)[C@H](OC(C)=O)[C@@H]1C,?,-5.0%,-33.9%,/,/,0.398µM*
O=C(Nc1ccc2c(c1)OCO2)OCc1ccccc1,-0.6%,-1.2%,-17.2%,12.6µM*,/,-4.7%
CCNc1ncc2nc(-c3ccc(Cl)cc3)c(=O)n(-c3ccc(OC)cc3)c2n1,-1.2%,-2.7%,1.8%,1.4%[11.4 µM],/,74.2%
CC(=O)OC[C@@H]1O[C@H](C/C=N\OC[C@@H](O)COCc2ccco2)C=C[C@@H]1OC(C)=O,12.2%[11.4 µM],/,6.4%[11.5 µM],0.2%[11.4 µM],/,/
Clc1ccc(-c2nnc3sc(Cc4cccs4)nn23)c(Cl)c1,/,/,/,-0.3%[25.5 µM],9.46*,/
CCOc1ccc2nc(N3CCC(C(=O)N4CCN(C(=O)c5ccco5)CC4)CC3)sc2c1,4.4%,-1.1%,4.6%,7.94µM*,/,38.9%
CO[C@H]1C=CO[C@]2(C)Oc3c(C)c(O)c4c(O)c(c5c(c4c3C2=O)NC2(CCN(CC(C)C)CC2)N=5)=NC(=O)C(C)=CC=C[C@@H](C)[C@@H](O)[C@@H](C)[C@@H](O)[C@@H](C)[C@@H](OC(C)=O)[C@@H]1C,13.6%[25.6 µM],-3.5%[25.6 µM],-21.4%[25.7 µM],-1.8%[25.5 µM],/,1.58µM*
Cc1nn(-c2ccc(C(=O)O)cc2)c(N)c1-c1ccccc1,-11.0%,-7.7%,-17.7%,12.6µM*,i,-7.0%
COc1ccc(C(=O)COC(=O)c2ccco2)cc1,10.8%,-16.5%,1.9%,6.31µM*,3.14*,-3.9%
COCC1C2CC[C@H]3C(OCc4ccc(OC)cc4)OC[C@]4(C)[C@H]3C2=C(CN4C(=O)OC(C)(C)C)[C@H](C)C1COC (some centres not stated),/,-5.7%,43.5%,/,/,146.8%
C[C@@H](CCc1ccc(O)cc1)NCCc1ccc(O)c(O)c1,-1.5%[25.6 µM],-0.9%,?,-3.1%,/,?
CS(=O)(=O)c1ccc(CNC(=O)[C@H]2C[C@@H]2[C@H](NP(=O)(c2ccccc2)c2ccccc2)c2ccccc2)cc1,/,-9.3%,-10.0%,/,/,6.1%
COc1ccccc1C(=O)n1nc(-c2cccnc2)nc1N,-12.7%,-0.4%,-2.0%,2.0%,/,-24.9%
O=C(NCc1ccc(N2CCCC2=O)cc1)Nc1ccccc1,-4.9%,-5.5%,4.6%,-0.3%,>57,2.9%
